Results with a measured potency or affinity are listed apart. Values without a mark were called inactive. Activity calls are given as the source filed them. The rule behind the calls is not given here.

A short description of this test: A549 cell cytotoxicity, dose response, cytotoxicity control, plate reader, dry powder, set 6 (AID 743312). Particulars: series mostly up to 26 µM; activity change, negative = cytotoxicity: at the top concentration.
On to `c1ccc(COc2ccc(OCCn3cnc4ccccc43)cc2)cc1`, for which the “activity change, negative = cytotoxicity” value was -10.8%.
Same read-out and setting: then `CCCCc1nc2ccccc2n1CCOc1ccccc1`, with 14.4%; and `O=S(=O)(c1ccc(OCCn2cnc3ccccc32)cc1)N1CCOCC1`, with 22.3%; and `Cc1ccccc1OCCn1cnc2ccccc21`, with -4.27%.
For `Cc1cccc(OCCn2c(=S)[nH]c3c(F)cccc32)c1`, the result was inactive.
On to `Fc1cccc2c1[nH]c(=S)n2CCOc1ccccc1`, for which the “activity change, negative = cytotoxicity” value was -11.3%.
On the same count and under the same terms, the result for `Cc1cccc(OCCn2cnc3ccccc32)c1` reads 28.1%; that for `FC(F)(F)c1cccc(OCCn2cnc3ccccc32)c1`, 21.4%; that for `OCc1nc2ccccc2n1CCOc1ccccc1`, -16.5%.
On the same count and under the same terms, the result for `COc1ccc(OCCn2cnc3ccccc32)cc1` reads -23.8%; that for `CCSc1nc2ccccc2n1CCOc1ccccc1`, -4.67%; that for `COCc1nc2ccccc2n1CCOc1ccc(C(C)(C)C)cc1`, -14%.
Same read-out and setting: then `Fc1ccc(OCCn2c(=S)[nH]c3ccccc32)cc1`, with 18.4%; and `CSc1nc2ccccc2n1CCOc1ccc(C)cc1`, with 31.9%.
On to `CSc1nc2ccccc2n1CCOc1ccccc1`, for which the “activity change, negative = cytotoxicity” value is -2.73%.
Still for that read-out and setting: then `CC(C)Oc1ccc(OCCn2cnc3ccccc32)cc1`, with -7.64%; and `CCc1nc2ccccc2n1CCOc1ccccc1`, with -6.05%.
Same read-out and setting: the result for `S=c1[nH]c2cc(Cl)ccc2n1CCOc1ccccc1` reads -10.2%; that for `COc1cc(C)ccc1OCCn1cnc2ccccc21`, -1.25%; that for `CC(C)Oc1ccc(OCCn2c(=S)[nH]c3ccccc32)cc1`, -2.95%.
